Measured values: PubChem BioAssay
Active and inactive are the calls of the source.

Assays:
[1] = system: XIP peptide (Xip251-270) binding; assay: XIP fragment 251-270 binding compounds – biochemical, small-molecule microarray, fluorescence 635/667 nm, 0.1 µg/mL protein, primary screen (AID 1182); details: fluorescent protein binding, 635 nm, higher = more signal, called active from +8 up or from −8 down
[2] = system: XIP peptide (Xip251-270); assay: compounds binding XIP fragment 251-270 – biochemical, small-molecule microarray, fluorescence 635/667 nm, 0.5 µg/mL protein, primary screen (AID 1183); details: fluorescence 635 nm, higher = more signal
[3] = blood-stage malaria parasite viability loss – strain 3D7, DAPI fluorescence, 100 nL, primary screen (AID 1184);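 further: parasites grown inside human red blood cells in medium with human serum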; details: P. falciparum 3D7 growth, 3 d, higher = more signal
[4] = biological target: Homeobox protein Hox-A13 (Mus musculus) (UniProt Q62424); assay: disruptors of Hoxa13 oligonucleotide interaction – biochemical, fluorescence polarization, labeled oligonucleotide, primary screen (AID 1185); details: Hoxa13:DNA binding, 15 min, higher = more signal, called active from +8 up or from −8 down
Chain of Homeobox protein Hox-A13 (Mus musculus) (Q62424 whole entry, looked up): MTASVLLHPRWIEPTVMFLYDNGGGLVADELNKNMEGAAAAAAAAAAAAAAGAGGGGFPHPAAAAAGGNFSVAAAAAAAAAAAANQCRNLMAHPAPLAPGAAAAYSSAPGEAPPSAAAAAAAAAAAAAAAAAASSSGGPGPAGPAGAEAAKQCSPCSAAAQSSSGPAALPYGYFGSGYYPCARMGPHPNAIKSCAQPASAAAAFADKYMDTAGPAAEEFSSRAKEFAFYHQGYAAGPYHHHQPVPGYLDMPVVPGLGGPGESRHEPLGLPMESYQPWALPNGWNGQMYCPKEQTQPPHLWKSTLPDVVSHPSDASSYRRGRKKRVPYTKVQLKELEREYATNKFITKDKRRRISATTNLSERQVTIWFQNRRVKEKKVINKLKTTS

| Structure (SMILES) | composite z-score [1] | composite z-score [2] | z-score [3] | z-score [4] |
| --- | --- | --- | --- | --- |
| CCOC(=O)[C@H](CC(C)C)NC(=O)CCC1CC(OC(=O)NCc2ccc3c(c2)OCO3)CC2(CCCC(COC(=O)NCc3ccccc3)O2)O1 (some centres undefined) | 0.117 (inactive) | 0.118 | -1.79 | -6.86 (inactive) |
| CCN1C(=O)[C@H]2[C@H]3[C@H](O)[C@H](O)CC(=NOC(C)CN4CCCc5nc(C)c(C)cc54)[C@@H]3CC[C@H]2C1=O (some centres undefined) | 0.302 (inactive) | 0.148 | 0.393 | -10.2 (active) |
| C[C@H]1CC[C@@H](C(=O)O)N[C@@H]1c1cccc(N2CCCC2=O)c1 | 0.641 (inactive) | -0.397 | 0.752 | -0.0351 (inactive) |
| CO[C@@H]1[C@H](O)CO[C@H]1C=Cc1ccccc1 | -0.553 (inactive) | 0.836 | -0.703 | -3.28 (inactive) |
| C[C@@H]1C=CCC(=O)OC[C@H](C)C(=O)N[C@@H](Cc2ccccc2)C(=O)OC1 | -0.478 (inactive) | -0.0947 | -1.55 | 2.57 (inactive) |
| CCOC(=O)NN=C1C[C@@H](O)[C@@H](O)[C@@H]2[C@@H]3C(=O)N(CC)C(=O)[C@@H]3CC[C@H]12 | 0.124 (inactive) | -0.379 | 0.613 | 0.368 (inactive) |
| CCO[C@H](c1cc(OC)cc([N+](=O)[O-])c1OC)[C@H](C)[C@@H](OC)[C@H](C)C=CCC(=O)OC | 0.72 (inactive) | 0.0025 | -0.119 | -0.256 (inactive) |
| COC(=O)CC=C[C@@H](C)[C@@H](C=NOC[C@@H](O)COCc1ccco1)OC | 0.146 (inactive) | 0.338 | 0.715 | -0.341 (inactive) |
| O=C1C[C@@H](O)[C@@H](O)[C@@H]2[C@@H]3C(=O)N(C4CCCCC4)C(=O)[C@@H]3CC[C@@H]12 | -0.08 (inactive) | 0.148 | 0.922 | 0.136 (inactive) |
| C=CC[C@@H]1C=C[C@H](ON=C[C@@H](NS(=O)(=O)c2ccc(C)cc2)[C@H](C)C=CCC(=O)OC)[C@@H](CO)O1 | 0.278 (inactive) | 0.463 | -0.174 | -4.66 (inactive) |
| C=CC[C@@H]1C=C[C@H](Oc2ccc(C)cc2)[C@@H](COC(=O)NCc2cccc3ccccc23)O1 | -0.405 (inactive) | 0.427 | -0.517 | -0.901 (inactive) |
| C[C@]12CCC3c4ccc(OCC5CO5)cc4CCC3C1CC[C@@H]2O (some centres undefined) | 0.504 (inactive) | 0.0249 | 0.0788 | -2.47 (inactive) |
| CO[C@H]1COC(=O)[C@H](C)COC(=O)[C@@H](OCc2ccccc2)C=C[C@@H]1C | 0.277 (inactive) | -0.348 | 1.25 | -0.571 (inactive) |
| COc1ccc(O[C@H]2C=C[C@@H](c3ccccc3)O[C@@H]2COC(=O)CCC(C)=NOC[C@@H](O)COCc2ccco2)cc1 | -0.0073 (inactive) | -0.448 | 0.048 | -5.52 (inactive) |
| CCOC(=O)CCN1C(=O)[C@H]2[C@H]3[C@H](O)[C@H](O)CC(=NNC(=O)OCC)[C@H]3CC[C@H]2C1=O | 3.24 (inactive) | -0.397 | -1.58 | -4.5 (inactive) |
| CCOC(=O)[C@H](CC(C)C)NC(=O)CCC1CC(OC(=O)NCc2ccc3c(c2)OCO3)CC2(CCCC(COC(=O)NCCC(C)C)O2)O1 (some centres undefined) | 0.554 (inactive) | 0.842 | -0.278 | -1.7 (inactive) |
| C[C@H]1CC[C@H]2C(=O)O[C@H](CO)CN2[C@@H]1c1ccc(Br)cc1 | -0.0442 (inactive) | -0.127 | 0.389 | -3.98 (inactive) |
| CCOC(=O)NN=C1C[C@@H](O)[C@@H](O)[C@@H]2[C@@H]3C(=O)N(c4ccc(F)cc4F)C(=O)[C@@H]3CC[C@H]12 | 0.192 (inactive) | -0.119 | -1.36 | 1.14 (inactive) |
| CC(=O)OC[C@H]1O[C@H](CC=NO[C@@H](C)c2cc(-c3c(C)cc(C)cc3C)no2)C=C[C@@H]1OC(C)=O | 0.205 (inactive) | -0.445 | -0.863 | -5.88 (inactive) |
| CC(CCN1CCCc2nc(C)c(C)cc21)=NO[C@H](C)c1cn([C@H](CO)Cc2ccccc2)nn1 | -0.0325 (inactive) | 0.532 | -2.52 | -7.43 (inactive) |
| O=C(NN=C1C[C@@H](O)[C@@H](O)[C@@H]2[C@@H]3C(=O)N(Cc4ccc5c(c4)OCO5)C(=O)[C@@H]3CC[C@@H]12)OCc1ccccc1 | 0.244 (inactive) | 0.0195 | -1.1 | -3.09 (inactive) |
